# Experimental data from PubChem BioAssay.
# Calls of active or inactive are those of the source.
# Columns and labels:
# Albumin (Bos taurus) = Albumin (Bos taurus) (UniProt P02769); assay: compounds binding labelled BSA control protein – biochemical, small-molecule microarray, Alexa647 label, 635/667 nm fluorescence, artefact control for SMM control protein annotation, profiling panel (AID 1118); details: BSA-A647 binding, fluorescence 635 nm, higher = more signal;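 further: score merges 667 nm emission intensity and signal-to-noise per printed compound spot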
# Sequence of Albumin (Bos taurus) (P02769 whole entry, looked up): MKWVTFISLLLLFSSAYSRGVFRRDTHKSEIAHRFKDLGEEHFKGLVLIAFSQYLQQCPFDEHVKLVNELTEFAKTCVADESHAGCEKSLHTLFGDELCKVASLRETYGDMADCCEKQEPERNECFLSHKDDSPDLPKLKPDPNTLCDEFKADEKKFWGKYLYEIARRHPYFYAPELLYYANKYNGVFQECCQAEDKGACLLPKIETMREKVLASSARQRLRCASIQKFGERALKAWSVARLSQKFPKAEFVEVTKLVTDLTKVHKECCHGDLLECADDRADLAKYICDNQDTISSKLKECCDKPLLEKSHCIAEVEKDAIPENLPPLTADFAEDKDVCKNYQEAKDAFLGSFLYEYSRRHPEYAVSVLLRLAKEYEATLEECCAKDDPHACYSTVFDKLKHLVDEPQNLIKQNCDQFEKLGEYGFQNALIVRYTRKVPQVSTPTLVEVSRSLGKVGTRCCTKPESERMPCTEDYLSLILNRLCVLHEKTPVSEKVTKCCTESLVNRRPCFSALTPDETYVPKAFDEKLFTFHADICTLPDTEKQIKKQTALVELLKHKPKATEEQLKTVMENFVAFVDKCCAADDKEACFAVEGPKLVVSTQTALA
# [1] = probe aXIP binding to arrayed compounds – biochemical, NeuroSMM set, 635/667 nm fluorescence, primary screen (AID 1119); details: small-molecule microarray, higher = more signal, called active from +8 up or from −8 down;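 further: probe is the protein aXip251-270 applied at 1 µg/mL to compound-printed slides; binding of probe to printed compounds measured as 667 nm fluorescence plus signal to noise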
# [2] = probe aNOTCH3 binding on compound microarray – biochemical, small-molecule microarray, 635/667 nm fluorescence, primary screen (AID 1120); details: higher = more signal;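 further: probe is a biotin-tagged antibody raised against NOTCH3 rather than NOTCH3 protein; score merges spot fluorescence near 667 nm with spot signal to noise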
# [3] = probe aNOTCH2 binding on compound microarray – biochemical, small-molecule microarray, 635/667 nm fluorescence, primary screen (AID 1121); details: higher = more signal;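 further: score merges feature fluorescence read at 667 nm with its signal to noise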
# [4] = biological target: Carbonic anhydrase 2 (Homo sapiens) (UniProt P00918); assay: compounds binding carbonic anhydrase 2 – biochemical, small-molecule microarray, Alexa647-labelled CAII, profiling panel (AID 1122); details: CAII-A647 binding fluorescence, higher = more signal
# [5] = COS7 lysate on small-molecule microarray, probe aHis, 635 nm (AID 1123); details: COS7 cell lysate, fluorescence, higher = more signal;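 further: z-score combines 667nm fluorescence intensity with signal-to-noise per printed compound spot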
# [6] = probe aLAP1 signal on lysate-treated microarray – cell lysate, small-molecule microarray, COS7 lysate, primary screen (AID 1124); details: probe aLAP1, fluorescence, higher = more signal;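 further: lysate comes from COS7 cells expressing LAP1 and is applied at 0.3 µg/mL; score merges spot fluorescence near 667 nm with signal-to-noise over triplicate slides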
# Sam68 (KHDRBS1) = assay: compounds binding KHDRBS1 protein – biochemical, small-molecule microarray, 635 nm fluorescence, primary screen (AID 1125); details: higher = more signal;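 further: score merges 667 nm channel intensity with signal to noise over triplicate slides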
# [7] = tested on: Chordin-like protein 2 (CHRDL2); assay: compounds binding chordin-like 2 – biochemical, small-molecule microarray, 635 nm fluorescence, primary screen (AID 1126); details: fluorescence 635 nm, higher = more signal;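 further: printed compound slides probed with Chrdl2 protein at 4 µg/mL for 1 h at 4 C; score merges 667 nm emission intensity with signal to noise over three replicate slides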
# [8] = biological target: Concanavalin-A (Canavalia ensiformis) (UniProt P02866); assay: compounds binding concanavalin A lectin – biochemical, small-molecule microarray, Alexa647 label, 635 nm, artefact control for SMM control protein annotation, primary screen (AID 1127); details: ConA-A647 binding fluorescence, higher = more signal;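 further: z combines 667 nm emission intensity with signal-to-noise across three replicate slides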
# Sequence of Concanavalin-A (Canavalia ensiformis) (P02866 whole entry, looked up): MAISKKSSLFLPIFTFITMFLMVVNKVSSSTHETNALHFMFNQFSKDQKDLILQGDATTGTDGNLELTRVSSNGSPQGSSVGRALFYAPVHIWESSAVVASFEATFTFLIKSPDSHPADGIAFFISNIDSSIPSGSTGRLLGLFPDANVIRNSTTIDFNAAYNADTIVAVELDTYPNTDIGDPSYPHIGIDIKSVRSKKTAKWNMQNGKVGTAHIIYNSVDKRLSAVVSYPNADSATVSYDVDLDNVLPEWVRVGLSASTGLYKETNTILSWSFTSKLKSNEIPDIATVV
# [9] = compounds binding Alexa647 anti-His antibody – biochemical, small-molecule microarray, 635 nm fluorescence, artefact control for SMM control protein annotation, primary screen (AID 1128); details: higher = more signal;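 further: score merges feature fluorescence with signal-to-noise for each printed compound spot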
# [10] = tested on: Human papillomavirus type 1a E7 protein (residues 1-88); assay: HPV1a E7 small-molecule binders, primary screen, biochemical, small-molecule microarray, residues 1-88, 635 nm (AID 1129); details: small-molecule microarray binding, fluorescence 635 nm; higher = more signal
# [11] = biological target: Focal adhesion kinase 1 (Homo sapiens) (UniProt Q05397); assay: PTK2 protein binding on printed compound slides – biochemical, small-molecule microarray, 635/667 nm fluorescence, BSA, DTT, primary screen (AID 1130); details: 635 nm fluorescence, higher = more signal;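 further: composite of spot emission at 667 nm and signal to noise over triplicate slides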
# Sequence of Focal adhesion kinase 1 (Homo sapiens) (Q05397 whole entry, looked up): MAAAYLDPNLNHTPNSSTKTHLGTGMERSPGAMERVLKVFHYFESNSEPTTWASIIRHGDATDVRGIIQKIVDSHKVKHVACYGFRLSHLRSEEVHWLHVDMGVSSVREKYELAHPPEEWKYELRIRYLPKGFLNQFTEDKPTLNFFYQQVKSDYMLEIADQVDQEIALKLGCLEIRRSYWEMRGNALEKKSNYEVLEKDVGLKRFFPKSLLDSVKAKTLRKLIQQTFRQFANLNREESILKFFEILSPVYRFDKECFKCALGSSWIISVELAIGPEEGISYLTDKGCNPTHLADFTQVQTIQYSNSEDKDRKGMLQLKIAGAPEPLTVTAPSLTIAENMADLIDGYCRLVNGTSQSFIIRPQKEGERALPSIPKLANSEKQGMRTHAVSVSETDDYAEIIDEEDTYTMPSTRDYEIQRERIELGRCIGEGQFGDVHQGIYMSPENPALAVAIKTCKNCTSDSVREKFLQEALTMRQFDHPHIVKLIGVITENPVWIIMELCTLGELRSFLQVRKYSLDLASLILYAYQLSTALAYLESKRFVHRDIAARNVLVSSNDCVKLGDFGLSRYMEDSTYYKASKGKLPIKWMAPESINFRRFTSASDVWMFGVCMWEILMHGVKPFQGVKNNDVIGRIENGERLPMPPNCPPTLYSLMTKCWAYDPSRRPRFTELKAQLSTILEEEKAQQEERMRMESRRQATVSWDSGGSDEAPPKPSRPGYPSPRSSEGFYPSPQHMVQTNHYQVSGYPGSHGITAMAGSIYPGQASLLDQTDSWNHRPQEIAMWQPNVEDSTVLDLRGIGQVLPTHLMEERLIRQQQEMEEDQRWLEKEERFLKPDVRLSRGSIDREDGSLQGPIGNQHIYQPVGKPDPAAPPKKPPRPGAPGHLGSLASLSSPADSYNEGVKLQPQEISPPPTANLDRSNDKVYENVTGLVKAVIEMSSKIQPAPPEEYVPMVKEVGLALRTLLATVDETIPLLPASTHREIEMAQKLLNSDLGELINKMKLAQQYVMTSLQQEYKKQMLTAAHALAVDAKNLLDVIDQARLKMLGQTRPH
# [12] = tested on: Fibrinogen (Alexa647-labelled); assay: Alexa647-fibrinogen binding to printed small molecules – biochemical, small-molecule microarray, 635/667 nm fluorescence, artefact control for SMM control-protein annotation, profiling panel (AID 1131); details: fibrinogen-A647 binding fluorescence, higher = more signal;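 further: z-score merges 667 nm fluorescence with per-spot signal-to-noise over triplicate slides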
# [13] = biological target: Follistatin (Homo sapiens) (UniProt P19883); assay: FST protein binding to printed compounds – biochemical, small-molecule microarray, 635/667 nm fluorescence, primary screen (AID 1132); details: 635 nm fluorescence, higher = more signal
# Sequence of Follistatin (Homo sapiens) (P19883 whole entry, looked up): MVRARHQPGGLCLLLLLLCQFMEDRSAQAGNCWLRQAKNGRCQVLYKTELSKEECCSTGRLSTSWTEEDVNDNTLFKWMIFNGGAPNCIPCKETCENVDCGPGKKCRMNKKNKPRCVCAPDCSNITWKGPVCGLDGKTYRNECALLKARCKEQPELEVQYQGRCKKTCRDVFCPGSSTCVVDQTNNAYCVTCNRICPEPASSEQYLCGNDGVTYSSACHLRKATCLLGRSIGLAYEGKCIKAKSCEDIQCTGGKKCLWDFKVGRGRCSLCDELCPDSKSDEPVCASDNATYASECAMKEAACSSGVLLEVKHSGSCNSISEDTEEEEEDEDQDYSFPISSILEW
# [14] = biological target: Fibroblast growth factor 2 (Homo sapiens) (UniProt P09038); assay: basic fibroblast growth factor binding to printed compounds – biochemical, small-molecule microarray, 635/667 nm fluorescence, primary screen (AID 1133); details: FGF2, fluorescence 635/667, higher = more signal
# Sequence of Fibroblast growth factor 2 (Homo sapiens) (P09038 whole entry, looked up): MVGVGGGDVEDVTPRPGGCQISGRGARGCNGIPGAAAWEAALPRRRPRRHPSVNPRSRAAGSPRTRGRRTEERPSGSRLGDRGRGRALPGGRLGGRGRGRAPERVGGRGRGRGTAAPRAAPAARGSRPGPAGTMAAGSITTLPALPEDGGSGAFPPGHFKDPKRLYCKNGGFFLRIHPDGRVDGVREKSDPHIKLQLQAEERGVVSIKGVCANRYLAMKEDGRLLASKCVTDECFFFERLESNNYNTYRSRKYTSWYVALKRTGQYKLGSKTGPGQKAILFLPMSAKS
# [15] = JC-1 mitochondrial potential readout, lung cancer cells – cell-based, A549, JC-1 fluorescence, basal, 24 h, 100 nL, profiling panel (AID 1138); details: higher = more signal;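 further: A549 lung adenocarcinoma cells under basal conditions with no added stimulus; test concentration not given here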
# Lefty1 = Lefty1 protein binding to printed compounds – biochemical, small-molecule microarray, 635/667 nm fluorescence, primary screen (AID 1139); details: fluorescence 635/667, higher = more signal
# [16] = tested on: wheat germ agglutinin (Triticum aestivum), Alexa647-labelled; assay: Alexa647-WGA lectin binding to printed small molecules – biochemical, small-molecule microarray, 635/667 nm fluorescence, artefact control for SMM control-protein annotation, profiling panel (AID 1140); details: WGA-A647 binding, 635 nm fluorescence, higher = more signal;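 further: score merges 667 nm feature emission with signal to noise over triplicate slides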
# [17] = biological target: Luciferin 4-monooxygenase (Photinus pyralis) (UniProt P08659); assay: inhibition of purified Photinus pyralis luciferase – biochemical, luminescence, purified enzyme, 2006 set, primary screen (AID 1141); details: purified firefly luciferase, SteadyGlo luminescence, 30 min; higher = more signal, called active from +8 up or from −8 down;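 further: cell-free assay with purified firefly luciferase at 100 ng per well in PBS; test concentration not given here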
# Sequence of Luciferin 4-monooxygenase (Photinus pyralis) (P08659 whole entry, looked up): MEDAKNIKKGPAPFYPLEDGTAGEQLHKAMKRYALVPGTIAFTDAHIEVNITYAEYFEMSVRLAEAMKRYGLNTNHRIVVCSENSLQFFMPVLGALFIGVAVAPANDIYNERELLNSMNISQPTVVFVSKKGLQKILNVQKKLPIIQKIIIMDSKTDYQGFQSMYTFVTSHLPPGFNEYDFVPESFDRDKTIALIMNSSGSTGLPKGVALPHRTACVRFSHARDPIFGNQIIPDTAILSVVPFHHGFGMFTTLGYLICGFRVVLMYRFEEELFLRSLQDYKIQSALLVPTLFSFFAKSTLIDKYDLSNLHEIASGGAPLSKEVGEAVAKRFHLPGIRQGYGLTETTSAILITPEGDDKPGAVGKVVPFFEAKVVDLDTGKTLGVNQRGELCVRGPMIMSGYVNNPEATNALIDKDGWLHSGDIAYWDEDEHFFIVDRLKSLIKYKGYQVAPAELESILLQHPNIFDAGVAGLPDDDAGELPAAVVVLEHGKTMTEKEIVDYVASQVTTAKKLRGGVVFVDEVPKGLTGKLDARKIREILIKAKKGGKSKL
SMILES,composite z-score (Albumin (Bos taurus)),composite Z-score [1],composite z-score [2],composite z-score [3],composite z-score [4],composite z-score [5],composite z-score [6],composite z-score (Sam68 (KHDRBS1)),composite z-score [7],composite z-score [8],composite z-score [9],composite z-score [10],composite z-score [11],composite z-score [12],composite z-score [13],composite z-score [14],z-score [15],composite z-score (Lefty1),composite z-score [16],z-score [17]
C=CC[C@@]1(C(=O)NCCN2CCOCC2)N=C(c2ccc(OCCCO)cc2)O[C@@H]1c1ccccc1N=[N+]=[N-],0.711,0.346 (inactive),-0.396,-0.109,0.716,1.62,0.232,0.176,0.703,-0.572,0.373,0.126,0.503,0.161,1.36,0.399,0.404,0.113,1.18,-5.94 (inactive)
[N-]=[N+]=Nc1ccccc1[C@H]1OC(c2ccc(OCCCO)cc2)=N[C@@]1(CCS(=O)(=O)c1ccccc1)C(=O)NCC(O)CO (stereo not given in full),0.876,-0.0683 (inactive),0.102,-0.0984,0.718,3.02,0.261,1.33,-0.907,0.833,1.52,0.94,0.605,1.07,1.27,0.057,0.233,-0.0179,0.914,-9.88 (active)
C=CCOC(=O)[C@H]1[C@@H]2C(=O)O[C@@H](c3ccccc3)[C@@H](c3ccccc3)N2[C@@H](c2ccc(OCCOC(=O)[C@H]3C[C@H]4C(=O)N[C@@H](CCCCNC(C)=O)C(=O)N4[C@H]3c3cccc(OCCO)c3)cc2)[C@]12C(=O)Nc1ccccc12,-0.168,0.93 (inactive),-0.0026,-0.114,0.392,2.16,0.168,1.25,1.31,1.15,2.14,1.18,-0.333,0.525,1.31,1.53,-0.472,1.08,0.38,-0.487 (inactive)
CC1(C)[C@@H]2CC(C(O)C3C=CC4C(=O)N(Cc5ccccc5)C(=O)C4N3n3cnnc3)=C[C@H]1C2 (stereo not given in full),0.925,-0.132 (inactive),-0.0079,-0.0866,0.651,1.39,0.641,1.34,0.371,0.39,0.356,1.19,0.218,0.744,0.86,0.321,-0.287,0.625,0.901,1.62 (inactive)
COc1ccc([Si](C)(C)[C@H]2[C@H](CC(=O)N3Cc4ccccc4C[C@H]3CO)O[C@@]3(C(=O)N(Cc4cccc(N5CCC5=O)c4)c4ccccc43)[C@@H]2C)cc1,-0.606,0.923 (inactive),-0.0003,-0.14,0.584,1.4,0.0972,1.2,1.21,0.64,0.322,1.19,0.527,0.135,1.33,1.47,0.526,1.22,0.107,-0.796 (inactive)
O=C1O[C@H](c2ccccc2)[C@H](c2ccccc2)N2[C@H]1[C@@H](C(=O)N1CCCCCCC1)[C@]1(C(=O)Nc3ccc(C#CC4=CCCCC4)cc31)[C@H]2c1ccc(OCCO)cc1,0.833,7.2 (inactive),2.11,1.05,0.837,3.66,1.3,1.25,1.48,1.15,2.15,1.26,3.18,0.9,1.49,0.833,-1.3,1.65,1.47,-1.2 (inactive)
CC(C)c1ccc(NN2C(C(O)c3ccc(B(O)O)cc3)C=CC3C(=O)N(c4ccccc4)C(=O)C32)cc1 (stereo not given),0.958,-0.852 (inactive),0.216,0.0571,0.493,2.32,0.681,1.26,-1.06,1.06,1.24,1.2,0.581,0.952,1.32,-0.159,-0.641,0.481,0.783,-6.16 (inactive)
COCCOC(=O)N1C(=O)[C@@]2(c3cc(C#CCC(C(=O)OC)C(=O)OC)ccc31)[C@H](C(=O)N1CCN(c3ncccn3)CC1)[C@H]1C(=O)O[C@H](c3ccccc3)[C@H](c3ccccc3)N1[C@@H]2c1ccccc1OCCO,-0.503,-0.444 (inactive),0.176,-0.147,0.347,0.928,0.698,1.29,1.09,1.13,1.02,1.2,0.467,0.997,1.38,1.29,-0.835,1.54,0.755,-0.291 (inactive)
COc1ccc(CCNC(=O)[C@@]2(Sc3ccc(C)cc3)CC(=O)N(C(C)C)[C@@H]2c2ccc(CO)cc2I)cc1,-0.235,-0.174 (inactive),-0.0647,0.0118,0.304,1.04,0.648,0.0063,-0.578,-0.613,0.622,0.178,0.0367,0.144,-0.147,-0.172,0.968,-0.979,-0.258,-0.436 (inactive)
COC(=O)[C@@]1(Cc2ccc(OC)cc2)[C@H]2c3cc(C(=O)N4CCCC4)n(Cc4ccc(C)c(F)c4F)c3C[C@H]2CN1C(=O)c1ccccc1,1.05,-0.572 (inactive),0.538,0.223,0.744,3.22,0.345,1.3,-0.596,1.15,1.39,1.27,1.32,0.97,0.884,-0.294,1.41,-0.161,1.32,1.44 (inactive)
